Reference: ChEMBL document CHEMBL3988442, “University of Dundee, Small-Polar-MMV Screening Library” (2021)
For some of these results: Measured potencies and affinities stand elsewhere.

Legend:
Parameters in all cases: scale not given: direction of the effect not stated beside the values
[1] = target: Protein translocase subunit SecA (Escherichia coli (strain K12)) (UniProt P10408); assay: Assay to Identify E. coli SecA ATPase Inhibitors; assay type: functional; settings: 30 µM
[2] = target: T1, Ubiquitin-activating enzyme e1, putative (Leishmania donovani (strain BPK282A1)) (UniProt E9BSI1); assay: Leishmania donovani Ubiquitin Activating Enzyme (LdE1); assay type: functional; settings: 30 µM
T1 sequence (whole entry): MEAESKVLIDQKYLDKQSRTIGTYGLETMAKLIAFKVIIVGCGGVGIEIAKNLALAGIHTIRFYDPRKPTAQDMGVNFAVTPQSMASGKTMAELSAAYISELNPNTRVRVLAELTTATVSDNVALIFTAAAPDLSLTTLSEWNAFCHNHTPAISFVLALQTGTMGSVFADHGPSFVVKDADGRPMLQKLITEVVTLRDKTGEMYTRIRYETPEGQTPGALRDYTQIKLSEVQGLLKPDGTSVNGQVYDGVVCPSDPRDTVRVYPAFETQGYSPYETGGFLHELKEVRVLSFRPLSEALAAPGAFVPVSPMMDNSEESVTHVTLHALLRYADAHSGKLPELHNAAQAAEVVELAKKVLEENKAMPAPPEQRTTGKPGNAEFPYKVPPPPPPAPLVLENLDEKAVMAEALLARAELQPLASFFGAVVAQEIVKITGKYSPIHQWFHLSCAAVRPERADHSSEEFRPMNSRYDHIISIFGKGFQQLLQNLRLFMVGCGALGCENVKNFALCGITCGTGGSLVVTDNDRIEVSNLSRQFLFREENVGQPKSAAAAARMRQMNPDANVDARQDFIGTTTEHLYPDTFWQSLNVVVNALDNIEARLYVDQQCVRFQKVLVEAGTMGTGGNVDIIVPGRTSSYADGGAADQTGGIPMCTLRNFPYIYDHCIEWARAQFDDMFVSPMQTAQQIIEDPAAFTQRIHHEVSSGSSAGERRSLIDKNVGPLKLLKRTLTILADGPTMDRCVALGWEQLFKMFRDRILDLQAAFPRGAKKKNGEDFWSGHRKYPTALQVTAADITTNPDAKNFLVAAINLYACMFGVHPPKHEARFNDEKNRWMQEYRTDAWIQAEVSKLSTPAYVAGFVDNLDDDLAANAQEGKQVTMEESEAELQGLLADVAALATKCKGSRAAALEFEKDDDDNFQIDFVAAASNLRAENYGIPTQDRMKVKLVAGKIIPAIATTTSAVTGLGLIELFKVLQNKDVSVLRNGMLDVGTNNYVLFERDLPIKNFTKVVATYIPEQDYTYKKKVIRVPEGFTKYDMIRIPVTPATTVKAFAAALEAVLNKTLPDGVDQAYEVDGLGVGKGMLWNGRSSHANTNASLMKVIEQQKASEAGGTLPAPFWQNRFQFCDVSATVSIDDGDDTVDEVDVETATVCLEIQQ

[3] = target: AMP-activated protein kinase, AMPK (Homo sapiens) (UniProt P54646+O43741+P54619+Q9UGJ0+Q9Y478+Q13131+Q9UGI9); assay: AMP-dependent Kinase enzyme assay. An in vitro enzyme assay that detects ADP turnover that is directly proportional to AMPK activity. This uses naive AMPK that is activated during the assay with MK-8722; assay type: functional; settings: 30 µM
[4] = target: Sialic acid-binding Ig-like lectin 9 (Homo sapiens) (UniProt Q9Y336); assay: Hs-Siglec9 ALPHAscreen SOP 20170721; settings: 10 µM
Chain of Sialic acid-binding Ig-like lectin 9 (Homo sapiens) (Q9Y336 whole entry): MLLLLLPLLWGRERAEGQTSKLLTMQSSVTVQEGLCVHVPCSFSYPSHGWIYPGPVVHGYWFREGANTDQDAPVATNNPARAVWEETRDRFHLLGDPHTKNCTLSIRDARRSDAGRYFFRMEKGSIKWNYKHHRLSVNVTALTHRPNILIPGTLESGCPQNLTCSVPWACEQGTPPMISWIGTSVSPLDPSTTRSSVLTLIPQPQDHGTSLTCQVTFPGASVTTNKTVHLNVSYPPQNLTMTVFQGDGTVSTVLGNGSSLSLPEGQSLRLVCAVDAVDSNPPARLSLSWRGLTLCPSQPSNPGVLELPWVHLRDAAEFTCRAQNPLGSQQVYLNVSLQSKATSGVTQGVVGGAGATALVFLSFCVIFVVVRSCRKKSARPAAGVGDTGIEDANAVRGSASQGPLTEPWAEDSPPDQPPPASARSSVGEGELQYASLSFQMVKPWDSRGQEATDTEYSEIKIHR

[5] = test system: Trypanosoma cruzi; assay: Trypanosoma cruzi phosphomannomutase and mannose-1-phosphate guanylyltransferase assay; assay type: functional; settings: 10 µM
[6] = target: T2, Arginase-2, mitochondrial (Homo sapiens) (UniProt P78540); assay: in vitro enzyme assay to detect the production of urea directly proportional to the activity of Arginase II; assay type: functional; settings: 33.3 µM; further: in the data most compounds retested in dose-response had high values
T2 sequence (whole entry): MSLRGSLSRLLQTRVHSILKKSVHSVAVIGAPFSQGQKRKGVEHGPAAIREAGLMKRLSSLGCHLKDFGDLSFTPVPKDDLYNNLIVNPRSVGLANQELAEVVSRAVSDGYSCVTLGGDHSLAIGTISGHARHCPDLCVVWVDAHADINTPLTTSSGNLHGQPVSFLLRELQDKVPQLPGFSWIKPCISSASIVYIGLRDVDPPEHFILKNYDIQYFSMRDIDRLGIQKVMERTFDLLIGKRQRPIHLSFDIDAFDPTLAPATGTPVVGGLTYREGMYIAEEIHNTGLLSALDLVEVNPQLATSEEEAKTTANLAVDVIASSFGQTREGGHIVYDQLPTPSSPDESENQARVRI

[7] = target: T3, Proteasome subunit beta (Trypanosoma cruzi) (UniProt O96673); assay: Trypanosoma cruzi proteasome chymotrypsin-like activity (TcProtChymo) assay.; further: in the data most compounds retested in dose-response had high values; assay type: functional; settings: 9.37 µM
T3 sequence (whole entry): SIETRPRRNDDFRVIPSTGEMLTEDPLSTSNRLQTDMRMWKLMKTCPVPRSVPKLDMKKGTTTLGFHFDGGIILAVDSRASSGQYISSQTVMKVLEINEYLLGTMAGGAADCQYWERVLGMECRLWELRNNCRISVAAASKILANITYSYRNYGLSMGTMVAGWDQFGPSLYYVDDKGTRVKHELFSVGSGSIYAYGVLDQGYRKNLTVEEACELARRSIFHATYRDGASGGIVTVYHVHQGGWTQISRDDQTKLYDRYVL

[8] = organism: Homo sapiens; assay: To identify inhibition of the IFN signalling (Jak-Stat) pathway via expression of an eGFP reporter gene under the control of an IFN-stimulated response element (ISRE) containing MxA promoter.; assay type: functional; settings: 30 µM
[9] = target: T4, Tyrosyl-tRNA synthetase, putative (Trypanosoma cruzi (strain CL Brener)) (UniProt Q4DSP6); assay: Trypanosoma cruzi tyrosyl tRNA synthetase (TcYRS) _High Tyrosine SOP; assay type: functional; settings: 30 µM; further: in the data most compounds retested in dose-response had high values
T4 sequence (whole entry): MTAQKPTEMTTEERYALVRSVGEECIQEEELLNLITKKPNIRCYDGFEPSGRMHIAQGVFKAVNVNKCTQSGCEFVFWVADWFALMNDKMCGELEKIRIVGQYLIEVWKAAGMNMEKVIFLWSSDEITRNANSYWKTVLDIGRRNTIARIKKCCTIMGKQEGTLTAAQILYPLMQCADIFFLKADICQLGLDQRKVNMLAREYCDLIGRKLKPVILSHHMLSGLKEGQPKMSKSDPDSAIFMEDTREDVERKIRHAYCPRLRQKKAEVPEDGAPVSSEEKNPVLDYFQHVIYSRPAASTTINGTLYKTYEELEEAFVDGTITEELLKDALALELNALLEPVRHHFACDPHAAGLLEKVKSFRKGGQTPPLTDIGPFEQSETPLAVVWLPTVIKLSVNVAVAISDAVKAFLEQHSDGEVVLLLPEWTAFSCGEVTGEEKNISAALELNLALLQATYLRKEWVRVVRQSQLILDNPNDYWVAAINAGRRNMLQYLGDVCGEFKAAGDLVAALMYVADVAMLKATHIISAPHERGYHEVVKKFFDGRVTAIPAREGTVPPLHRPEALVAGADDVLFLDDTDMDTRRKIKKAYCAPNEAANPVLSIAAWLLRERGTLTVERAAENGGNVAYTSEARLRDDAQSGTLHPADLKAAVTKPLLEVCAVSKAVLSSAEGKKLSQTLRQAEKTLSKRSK

[10] = target: T4, Tyrosyl-tRNA synthetase, putative (Trypanosoma cruzi (strain CL Brener)); assay: Trypanosoma cruzi tyrosyl tRNA synthetase (TcYRS) SOP; assay type: functional; settings: 30 µM
[11] = target: Chromo domain-containing protein 1 (Saccharomyces cerevisiae (strain ATCC 204508 / S288c) (Baker's yeast)) (UniProt P32657); assay: ScCHD-1 Enzyme Inhibition Assay; assay type: functional; settings: 30 µM; further: in the data most compounds retested in dose-response had high values
Chain of Chromo domain-containing protein 1 (Saccharomyces cerevisiae (strain ATCC 204508 / S288c) (Baker's yeast)) (P32657 whole entry, the tested form may be a part): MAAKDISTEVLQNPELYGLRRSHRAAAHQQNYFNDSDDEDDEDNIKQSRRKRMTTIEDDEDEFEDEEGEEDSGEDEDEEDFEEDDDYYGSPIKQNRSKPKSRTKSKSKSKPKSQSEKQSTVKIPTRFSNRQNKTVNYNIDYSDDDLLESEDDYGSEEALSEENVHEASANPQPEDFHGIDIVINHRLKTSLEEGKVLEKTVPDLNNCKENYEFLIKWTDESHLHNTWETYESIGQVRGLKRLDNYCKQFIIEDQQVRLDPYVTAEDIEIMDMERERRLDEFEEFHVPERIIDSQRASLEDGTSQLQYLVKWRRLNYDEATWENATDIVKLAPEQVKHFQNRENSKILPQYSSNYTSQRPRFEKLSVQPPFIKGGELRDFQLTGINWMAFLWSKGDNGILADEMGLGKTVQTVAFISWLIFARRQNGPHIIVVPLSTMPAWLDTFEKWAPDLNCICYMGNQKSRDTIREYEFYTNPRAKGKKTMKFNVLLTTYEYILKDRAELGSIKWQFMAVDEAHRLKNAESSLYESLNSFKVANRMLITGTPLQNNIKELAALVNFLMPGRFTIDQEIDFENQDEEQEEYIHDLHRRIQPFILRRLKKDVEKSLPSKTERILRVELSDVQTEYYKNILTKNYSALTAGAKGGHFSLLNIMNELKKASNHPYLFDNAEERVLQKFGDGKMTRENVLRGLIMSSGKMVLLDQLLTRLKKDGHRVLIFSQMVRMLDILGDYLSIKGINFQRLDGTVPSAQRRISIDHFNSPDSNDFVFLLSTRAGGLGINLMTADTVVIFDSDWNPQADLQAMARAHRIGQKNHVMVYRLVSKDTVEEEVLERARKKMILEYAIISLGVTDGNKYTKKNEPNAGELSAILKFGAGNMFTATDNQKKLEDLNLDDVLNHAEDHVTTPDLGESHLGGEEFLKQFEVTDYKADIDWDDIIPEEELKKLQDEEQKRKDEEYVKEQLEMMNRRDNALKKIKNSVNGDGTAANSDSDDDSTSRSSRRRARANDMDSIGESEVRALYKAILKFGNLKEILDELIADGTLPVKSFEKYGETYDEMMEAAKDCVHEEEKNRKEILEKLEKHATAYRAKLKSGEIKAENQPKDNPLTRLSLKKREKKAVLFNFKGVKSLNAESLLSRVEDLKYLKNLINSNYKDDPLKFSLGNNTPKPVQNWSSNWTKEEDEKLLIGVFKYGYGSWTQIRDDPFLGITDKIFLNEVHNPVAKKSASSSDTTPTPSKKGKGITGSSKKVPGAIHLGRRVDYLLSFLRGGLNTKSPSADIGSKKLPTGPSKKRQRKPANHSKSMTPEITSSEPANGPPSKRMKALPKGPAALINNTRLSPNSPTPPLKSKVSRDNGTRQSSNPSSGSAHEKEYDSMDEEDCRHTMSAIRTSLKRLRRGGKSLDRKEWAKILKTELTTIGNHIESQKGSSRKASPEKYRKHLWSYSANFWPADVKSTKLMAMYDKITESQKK

Chain of Protein translocase subunit SecA (Escherichia coli (strain K12)) (P10408 whole entry): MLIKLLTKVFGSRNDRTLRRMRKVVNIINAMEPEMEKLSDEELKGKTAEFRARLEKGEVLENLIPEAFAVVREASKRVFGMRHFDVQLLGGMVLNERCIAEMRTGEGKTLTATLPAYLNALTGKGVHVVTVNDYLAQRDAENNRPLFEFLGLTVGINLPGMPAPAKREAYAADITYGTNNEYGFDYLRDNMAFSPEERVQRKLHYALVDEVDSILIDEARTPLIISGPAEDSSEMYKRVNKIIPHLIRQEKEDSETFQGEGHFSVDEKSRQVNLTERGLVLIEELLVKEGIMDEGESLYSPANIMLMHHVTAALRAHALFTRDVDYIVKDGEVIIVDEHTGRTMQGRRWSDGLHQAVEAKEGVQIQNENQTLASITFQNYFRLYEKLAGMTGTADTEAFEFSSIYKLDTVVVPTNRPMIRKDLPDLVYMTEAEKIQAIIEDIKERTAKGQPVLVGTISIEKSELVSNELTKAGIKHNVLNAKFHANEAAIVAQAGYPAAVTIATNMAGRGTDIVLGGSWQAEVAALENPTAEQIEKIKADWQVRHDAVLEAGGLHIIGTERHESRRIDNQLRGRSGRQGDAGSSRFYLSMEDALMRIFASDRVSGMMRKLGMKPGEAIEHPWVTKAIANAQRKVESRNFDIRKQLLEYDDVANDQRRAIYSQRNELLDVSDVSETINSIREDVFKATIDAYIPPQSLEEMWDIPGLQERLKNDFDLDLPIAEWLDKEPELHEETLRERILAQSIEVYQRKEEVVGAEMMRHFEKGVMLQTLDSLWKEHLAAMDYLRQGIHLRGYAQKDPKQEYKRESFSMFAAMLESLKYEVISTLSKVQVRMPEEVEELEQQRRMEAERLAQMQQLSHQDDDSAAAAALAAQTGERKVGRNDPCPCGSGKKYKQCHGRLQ

Row | SMILES | Percent Effect [1] [%] | Percent Effect [2] [%] | Percent Effect [3] [%] | Percent Effect [4] [%] | Percent Effect [5] [%] | Percent Effect [6] [%] | Percent Effect [7] [%] | Percent Effect [8] [%] | Percent Effect [9] [%] | Percent Effect [10] [%] | Percent Effect [11] [%]
1 | Cc1nc(C)n(CC2CN(Cc3cccc(C#N)c3)CCO2)n1 (stereo unspecified) | -0.461 | 13.5 | -1.52 | 2.34 | 2.74 | 0.802 | 14.6 | 0.861 | -10.3 | 18.5 | -3.18
2 | CN1CCN(C(=O)c2nc3c(o2)CN(C(=O)c2cccnc2)C3)CC1 | -2.08 | 0 | -4.16 | 2.81 | -1.28 | -5.52 | 14 | 2.22 | 1.07 | 8.64 | 1.76
3 | Cc1ccc(C(NC(=O)[C@H]2CC[C@@H](O)CC2)c2cccnc2)cc1C (stereo partly specified) | -7.06 | 5.33 | 2.02 | 2.58 | -1.07 | 4.17 | 8.2 | -9.12 | 0.546 | 8.64 | -6.38
4 | CN(Cc1ncc[nH]1)S(=O)(=O)c1cccc(C(=O)N2CCOCC2)c1 | -6.58 | 5.48 | 4.01 | 0.744 | -1.76 | 1.82 | 7.1 | 0.0404 | 2.15 | 7.5 | -7.89
5 | CN(CCn1nc2ccccn2c1=O)CC(=O)NC1CC1 | 0.259 | -2.63 | 7.37 | -0.458 | -2.63 | 15.4 | 10.4 | -11.8 | 2.13 | 0 | -5.38
6 | Cc1nn(C)c(C)c1CNCc1ccc(N2CCOCC2)nc1 | -1.63 | 11.4 | 6.09 | -0.523 | 1.95 | -1.5 | 10.6 | 13.4 | 8.33 | 25.3 | -25.1
7 | CSc1cccc(CNC(=O)C2CC(=O)N(CCN(C)C)C2)c1 (stereo unspecified) | 0.794 | 5.33 | -10.1 | 4.4 | -2.82 | 1.56 | 15.7 | 9.77 | 4.92 | 13.6 | -3.47
8 | CCc1nc(CN(Cc2cccs2)CC2CCCO2)no1 (stereo unspecified) | -0.473 | -11.4 | 2.16 | 0.0835 | -0.308 | 2.37 | 4.29 | 10.4 | -3.12 | 5.06 | 3.56
9 | CCn1ncc2c1CCCC2NCC1=Cc2ccccc2OC1 (stereo unspecified) | -4.51 | 3.8 | 4.34 | 0.918 | 1.95 | -7.1 | 10.1 | 13.4 | 4.17 | 7.59 | -2
10 | COc1cc2nc(C)n(CC(=O)O)c(=O)c2cc1OC | -4.09 | 6.67 | 6.76 | 2.01 | -0.982 | 1.23 | 13.1 | 19.2 | 8.47 | 12.8 | -7.94
11 | Cc1nc(C2CCCN2CC(=O)NCCc2ccsc2)no1 (stereo unspecified) | -2.17 | 16.2 | -10.4 | 13.2 | 5.11 | 3.51 | 10.4 | -5.59 | 6.93 | 18.3 | -8.06
